From PubChem BioAssay
For part of these data: Potency and affinity values are given separately. Active and inactive are the calls of the source. Unless noted, no rule for the calls is given here.

Tests used:
[1] = antimalarial activity against Dd2 strain (AID 2302;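 active = growth inhibition above 50% at the single 2 µM test dose, taken to imply half-maximal potency below 2 µM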;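 also: 0% = DMSO untreated growth and 100% = chloroquine plus artemisinin killed control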); conditions: P. falciparum Dd2 in RBCs, LDH growth readout, 72 h; at 2 µM; active compounds read high
[2] = HepG2 cytotoxicity, primary screen, cytotoxicity control for P. falciparum antimalarial project, cell-based, ATP luminescence (AID 2303;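 active = inhibition above 50%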;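 also: 0% = DMSO wells and 100% = digitonin-killed cells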); conditions: HepG2 viability, 24-48 h, at 10 µM, active compounds read high
[3] = biological target: L-lactate dehydrogenase (Plasmodium falciparum (isolate CDC / Honduras)) (UniProt Q27743); test: PfLDH activity inhibition – cell lysate, 3D7 strain, counter-screen for P. falciparum growth inhibition project (AID 2304);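 also: 0% = vehicle and 100% = reference inhibitor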; conditions: P. falciparum 3D7 crude extract, LDH APAD/NBT absorbance; at 2 µM; active compounds read high
[4] = inhibition of 3D7 malaria parasite growth – strain 3D7 (AID 2306);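 also: 0% = DMSO wells and 100% = chloroquine plus artemisinin control wells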; conditions: P. falciparum 3D7 erythrocytic growth, LDH absorbance, 72 h; at 2 µM; active compounds read high
[5] = biological target: Calcium-dependent protein kinase 1 (Plasmodium falciparum (isolate 3D7)) (UniProt P62344); test: PfCDPK1 kinase inhibitors, biochemical, TCAMS library (AID 1159585; cut-off not given, nearly all actives have IC50 up to about 0.98 µM;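 also: inhibitors leave more ATP so luminescence rises with inhibition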); conditions: recombinant PfCDPK1, Kinase-Glo ATP depletion luminescence
[6] = biological target: Plasmodium falciparum protein kinase 6 (PK6, PF3D7_1337100) (UniProt Q8IDW1); test: PfPK6 kinase inhibitors, biochemical, TCAMS library (AID 1159586); conditions: recombinant PfPK6, Kinase-Glo ATP depletion luminescence
[7] = biological target: Protein kinase 7 (PK7), Plasmodium falciparum 3D7 (PF3D7_0213400) (UniProt Q7YTF7); test: inhibition of Plasmodium PK7 catalytic activity – biochemical, TCAMS antimalarial set, Kinase-Glo luminescence (AID 1159587); conditions: recombinant PfPK7, Kinase-Glo ATP depletion luminescence
[8] = biological target: Calcium-dependent protein kinase 4 (Plasmodium falciparum (isolate 3D7)) (UniProt Q8IBS5); test: PfCDPK4 kinase inhibitors, biochemical, TCAMS library (AID 1159588; cut-off not given, nearly all actives have IC50 up to about 0.91 µM); conditions: recombinant PfCDPK4, Kinase-Glo ATP depletion luminescence
Sequence of Calcium-dependent protein kinase 4 (Plasmodium falciparum (isolate 3D7)) (Q8IBS5 whole entry, looked up): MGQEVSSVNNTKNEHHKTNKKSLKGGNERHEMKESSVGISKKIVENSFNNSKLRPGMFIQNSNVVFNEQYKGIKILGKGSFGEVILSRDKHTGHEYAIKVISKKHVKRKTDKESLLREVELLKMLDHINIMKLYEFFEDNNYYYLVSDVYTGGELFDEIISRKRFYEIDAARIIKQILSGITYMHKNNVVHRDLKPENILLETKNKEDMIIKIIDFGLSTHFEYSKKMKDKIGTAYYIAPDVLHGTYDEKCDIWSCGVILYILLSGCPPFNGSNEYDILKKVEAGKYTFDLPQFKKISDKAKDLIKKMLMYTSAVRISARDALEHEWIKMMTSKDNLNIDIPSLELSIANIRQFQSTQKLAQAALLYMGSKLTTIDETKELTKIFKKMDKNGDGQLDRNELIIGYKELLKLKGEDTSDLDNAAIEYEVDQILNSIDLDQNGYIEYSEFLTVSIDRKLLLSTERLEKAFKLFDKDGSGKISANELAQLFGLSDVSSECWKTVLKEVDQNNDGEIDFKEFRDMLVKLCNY

Sequence of Plasmodium falciparum protein kinase 6 (PK6, PF3D7_1337100) (Q8IDW1 1-305): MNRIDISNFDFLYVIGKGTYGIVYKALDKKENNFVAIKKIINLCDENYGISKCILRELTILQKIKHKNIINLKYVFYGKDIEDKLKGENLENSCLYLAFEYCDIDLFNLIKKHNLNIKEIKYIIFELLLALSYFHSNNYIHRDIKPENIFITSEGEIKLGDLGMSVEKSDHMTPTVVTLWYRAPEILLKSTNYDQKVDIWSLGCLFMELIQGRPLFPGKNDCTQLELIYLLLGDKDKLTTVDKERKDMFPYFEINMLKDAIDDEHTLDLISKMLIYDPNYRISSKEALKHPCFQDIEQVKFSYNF
Sequence of Protein kinase 7 (PK7), Plasmodium falciparum 3D7 (PF3D7_0213400) (Q7YTF7 1-343): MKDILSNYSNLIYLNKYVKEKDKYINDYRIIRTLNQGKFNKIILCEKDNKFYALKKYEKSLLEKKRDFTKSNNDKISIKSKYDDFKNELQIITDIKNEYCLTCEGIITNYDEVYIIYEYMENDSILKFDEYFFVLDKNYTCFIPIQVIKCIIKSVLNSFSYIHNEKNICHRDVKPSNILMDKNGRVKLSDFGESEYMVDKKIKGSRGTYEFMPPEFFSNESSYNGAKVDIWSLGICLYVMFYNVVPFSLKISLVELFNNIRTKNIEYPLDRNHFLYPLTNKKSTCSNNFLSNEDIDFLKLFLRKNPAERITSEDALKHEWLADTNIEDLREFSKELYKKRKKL
Sequence of L-lactate dehydrogenase (Plasmodium falciparum (isolate CDC / Honduras)) (Q27743 whole entry, looked up): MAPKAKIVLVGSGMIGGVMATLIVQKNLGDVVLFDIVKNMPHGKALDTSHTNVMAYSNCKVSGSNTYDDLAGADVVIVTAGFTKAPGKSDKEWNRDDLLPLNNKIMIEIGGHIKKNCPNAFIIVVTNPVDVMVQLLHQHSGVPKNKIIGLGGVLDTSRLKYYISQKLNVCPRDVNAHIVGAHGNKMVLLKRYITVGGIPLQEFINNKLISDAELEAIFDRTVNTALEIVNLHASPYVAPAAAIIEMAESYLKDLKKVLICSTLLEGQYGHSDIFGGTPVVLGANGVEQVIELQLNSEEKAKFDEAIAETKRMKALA
Sequence of Calcium-dependent protein kinase 1 (Plasmodium falciparum (isolate 3D7)) (P62344 whole entry, looked up): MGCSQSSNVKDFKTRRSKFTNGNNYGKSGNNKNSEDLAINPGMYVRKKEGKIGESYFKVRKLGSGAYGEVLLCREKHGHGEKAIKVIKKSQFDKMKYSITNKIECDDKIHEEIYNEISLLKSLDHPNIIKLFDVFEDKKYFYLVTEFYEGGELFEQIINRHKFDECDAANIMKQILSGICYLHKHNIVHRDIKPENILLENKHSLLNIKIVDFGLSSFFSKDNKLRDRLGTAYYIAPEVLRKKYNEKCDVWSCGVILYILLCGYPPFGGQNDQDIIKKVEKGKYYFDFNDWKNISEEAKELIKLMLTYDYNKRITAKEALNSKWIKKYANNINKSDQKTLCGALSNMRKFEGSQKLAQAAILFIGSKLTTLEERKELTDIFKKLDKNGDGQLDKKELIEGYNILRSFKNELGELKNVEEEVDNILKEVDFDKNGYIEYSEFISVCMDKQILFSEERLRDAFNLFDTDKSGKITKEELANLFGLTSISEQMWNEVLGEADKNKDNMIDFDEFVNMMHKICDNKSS

Cc1cc(O)c(CN(C)Cc2ccc3c(c2)OCO3)cc1C(C)C
active: growth inhibition [1] 74% | growth inhibition [4] 98%
inactive: inhibition [2] 9% | inhibition [3] 0% | outcome [5] | outcome [6] | outcome [7] | outcome [8]

CCN(CC)CCN(Cc1ccc(-c2ccc(C(F)(F)F)cc2)cc1)C(=O)Cn1c(CCc2ccc(F)c(F)c2)cc(=O)c2ccccc21
inactive: growth inhibition [1] 26% | inhibition [2] 23% | inhibition [3] -1% | outcome [5] | outcome [6] | outcome [7] | outcome [8]
active: growth inhibition [4] 95%

Cc1cc(NC(=O)c2cccs2)ccc1OC1CCN(Cc2ccc(F)cc2)CC1
active: growth inhibition [1] 92% | growth inhibition [4] 94%
inactive: inhibition [2] 7% | inhibition [3] -1% | outcome [5] | outcome [6] | outcome [7] | outcome [8]

Cc1cccc2[nH]c(-c3cccc(-c4ccc(NC(=O)C5CC(=O)Nc6ccccc65)cc4)c3)nc12 (stereo not drawn)
active: growth inhibition [1] 56% | growth inhibition [4] 87%
inactive: inhibition [2] 15% | inhibition [3] 3% | outcome [5] | outcome [6] | outcome [7] | outcome [8]

O=C1NC(c2ccccc2)C2(CCN(CC(O)COc3cccc4ncccc34)CC2)O1 (stereo not drawn)
inactive: inhibition [2] 5% | inhibition [3] -4% | outcome [5] | outcome [6] | outcome [7] | outcome [8]
active: growth inhibition [1] 95% | growth inhibition [4] 92%

O=C(/C=C/c1ccc(C(F)(F)F)cc1)NCCCCCN1CCN(C(=O)Nc2ccc(Cl)cc2)CC1
inactive: growth inhibition [1] -4% | inhibition [2] 37% | inhibition [3] -8% | outcome [5] | outcome [6] | outcome [7] | outcome [8]
active: growth inhibition [4] 88%

N#Cc1ccc2c(c1)CCN(CCC1CCC(NC(=O)c3cccc(-c4ccc(F)cc4)c3)CC1)CC2 (stereo not drawn)
inactive: growth inhibition [1] 10% | inhibition [2] 32% | inhibition [3] -3% | outcome [5] | outcome [6] | outcome [7] | outcome [8]
active: growth inhibition [4] 92%

CS(=O)(=O)CCNCc1cccc(-c2cc3c(Nc4ccc(OCc5ccccc5)cc4)ncnc3cn2)c1
inactive: growth inhibition [1] 26% | inhibition [2] 3% | inhibition [3] 2% | outcome [5] | outcome [6] | outcome [7] | outcome [8]
active: growth inhibition [4] 101%

Nc1nc(N)c2c(ccc3ccccc32)n1
inactive: growth inhibition [1] 20% | inhibition [3] -1% | outcome [5] | outcome [6] | outcome [7] | outcome [8]
active: inhibition [2] 60% | growth inhibition [4] 98%

COc1cc(NC(=O)NC(CCN2CCC3(CCc4ccccc43)CC2)c2ccc(Cl)c(Cl)c2)cc(OC)c1OC (stereo not drawn)
inactive: inhibition [3] 6% | outcome [5] | outcome [6] | outcome [7] | outcome [8]
active: growth inhibition [1] 66% | inhibition [2] 66% | growth inhibition [4] 90%

O=C(c1cccc(-c2noc(C(F)(F)F)n2)c1)N1CCN(c2ccncc2)CC1
inactive: inhibition [2] 14% | inhibition [3] 3% | outcome [5] | outcome [6] | outcome [7] | outcome [8]
active: growth inhibition [1] 56% | growth inhibition [4] 90%

COc1ccc(O)cc1/C=N/Nc1ccnc2cc(Cl)ccc12
inactive: inhibition [2] -5% | inhibition [3] 3% | outcome [5] | outcome [6] | outcome [7] | outcome [8]
active: growth inhibition [1] 92% | growth inhibition [4] 103%

Cc1ccc2c(Cc3cnc(N)nc3N)cc(C)c(N)c2n1
active: growth inhibition [1] 92% | growth inhibition [4] 91%
inactive: inhibition [2] -19% | inhibition [3] -2% | outcome [5] | outcome [6] | outcome [7] | outcome [8]

CC(C)CCn1c(Sc2ccc(C#N)c([N+](=O)[O-])c2)nnc1-c1ccccc1Cl
inactive: growth inhibition [1] 38% | inhibition [2] 20% | inhibition [3] 3% | outcome [5] | outcome [6] | outcome [7] | outcome [8]
active: growth inhibition [4] 93%

c1ccc2[nH]c(-c3ccc(-c4ccc(CNCC5CCCO5)cc4)s3)nc2c1 (stereo not drawn)
active: growth inhibition [1] 87% | growth inhibition [4] 101%
inactive: inhibition [2] 27% | inhibition [3] 4% | outcome [5] | outcome [6] | outcome [7] | outcome [8]

COCCN1CCC(N(Cc2ccc(-c3ccc(OC(F)(F)F)cc3)cc2)C(=O)Cn2c(CCc3cccc(F)c3F)cc(=O)c3ccccc32)CC1
active: growth inhibition [1] 92% | inhibition [2] 100% | growth inhibition [4] 96%
inactive: inhibition [3] -10% | outcome [5] | outcome [6] | outcome [7] | outcome [8]

O=C(NC1CCCCC1)N(CCCn1ccnc1)Cc1csc(-c2ccc(CNCc3ccccc3)cc2)n1
active: growth inhibition [4] 97%
inactive: growth inhibition [1] 48% | inhibition [2] 5% | inhibition [3] 0% | outcome [5] | outcome [6] | outcome [7] | outcome [8]

COc1ccc(-c2cccc(NC(=O)c3cccc(Cl)c3)c2)cc1CN1CCCC1
active: growth inhibition [1] 66% | growth inhibition [4] 99%
inactive: inhibition [2] 45% | inhibition [3] 1% | outcome [5] | outcome [6] | outcome [7] | outcome [8]

O=C(Nc1ccc(Cl)c(C(F)(F)F)c1)N[C@H]1CCN(CCCCCNC(=O)[C@@H]2C[C@H]2c2ccc(Cl)c(Cl)c2)C1
inactive: growth inhibition [1] -2% | inhibition [2] 39% | inhibition [3] 0% | outcome [5] | outcome [6] | outcome [7] | outcome [8]
active: growth inhibition [4] 94%

Nc1nc(N)c2c(ccc3c2ccn3C2CCCCC2)n1
active: inhibition [2] 67% | growth inhibition [4] 97%
inactive: growth inhibition [1] 46% | inhibition [3] 0% | outcome [5] | outcome [6] | outcome [7] | outcome [8]

O=C1COc2cc(Cl)c(CNC3CCN(CCc4ccnc5c(F)cc(F)cc45)CC3)nc2N1
inactive: growth inhibition [1] 49% | inhibition [3] -2% | outcome [5] | outcome [6] | outcome [7] | outcome [8]
active: inhibition [2] 96% | growth inhibition [4] 98%

O=C(Nc1ccc(Oc2ccccc2)cc1)N(Cc1ccc(-c2cccc(CN3CCNCC3)c2)cc1)C1CCN(Cc2ccccc2)CC1
inactive: inhibition [2] 10% | inhibition [3] -1% | outcome [5] | outcome [6] | outcome [7] | outcome [8]
active: growth inhibition [1] 53% | growth inhibition [4] 93%

COc1ccc2c(c1)ncn2-c1cc(OCc2ccncc2Br)c(C(N)=O)s1
inactive: inhibition [2] 14% | inhibition [3] -2% | outcome [5] | outcome [6] | outcome [7] | outcome [8]
active: growth inhibition [1] 50% | growth inhibition [4] 95%

O=C(Nc1ccccc1Cc1ccccc1)c1ccccc1[N+](=O)[O-]
active: growth inhibition [1] 59% | growth inhibition [4] 98%
inactive: inhibition [2] -6% | inhibition [3] 3% | outcome [5] | outcome [6] | outcome [7] | outcome [8]

O=C(Cc1ccccn1)Nc1cccc(-c2cccc(-c3nc4ccc(C(F)(F)F)cc4[nH]3)c2)c1
inactive: growth inhibition [1] 22% | inhibition [2] 26% | inhibition [3] -2% | outcome [5] | outcome [6] | outcome [7] | outcome [8]
active: growth inhibition [4] 95%

O=C(Nc1cccc(CN2CCCN(Cc3ccc(O)cc3)CC2)c1)c1cc(F)cc(F)c1
inactive: growth inhibition [1] 13% | inhibition [2] 15% | inhibition [3] 0% | outcome [5] | outcome [6] | outcome [7] | outcome [8]
active: growth inhibition [4] 100%

CCOc1c(Br)cc(C)cc1CNCCCNc1nc2ccccc2[nH]1
inactive: growth inhibition [1] 5% | inhibition [2] 24% | inhibition [3] 6% | outcome [5] | outcome [6] | outcome [7] | outcome [8]
active: growth inhibition [4] 93%

O=C(Cc1cccc(Cl)c1)N1CCc2cc3nccc(N4CCN5CCC[C@H]5C4)c3cc21
active: growth inhibition [4] 96%
inactive: growth inhibition [1] 4% | inhibition [2] 14% | inhibition [3] 4% | outcome [5] | outcome [6] | outcome [7] | outcome [8]

O=C(Nc1ccc(-c2ccccc2)cc1)Nc1cccc(Cn2ncc(N3CCNCC3)c(Cl)c2=O)c1
inactive: inhibition [2] 30% | inhibition [3] 5% | outcome [5] | outcome [6] | outcome [7] | outcome [8]
active: growth inhibition [1] 59% | growth inhibition [4] 100%

COc1ccc(-c2ccc(NC(=O)c3cccc(C#N)c3)cc2)cc1CN(C)C
active: growth inhibition [4] 103%
inactive: growth inhibition [1] 10% | inhibition [2] 11% | inhibition [3] 0% | outcome [5] | outcome [6] | outcome [7] | outcome [8]

O=C(NC1CCN(CCN2CCC(c3cn(CCO)c4ccccc34)CC2)CC1)c1ccc(-c2ccc(C(F)(F)F)cc2)cc1
active: growth inhibition [1] 54% | growth inhibition [4] 98%
inactive: inhibition [2] 30% | inhibition [3] -1% | outcome [5] | outcome [6] | outcome [7] | outcome [8]

CC(CN1CCN(C)CC1)C(=O)Nc1ccc(-c2ccc(-c3nc4ccccc4[nH]3)s2)cc1 (stereo not drawn)
inactive: inhibition [2] 5% | inhibition [3] 4% | outcome [5] | outcome [6] | outcome [7] | outcome [8]
active: growth inhibition [1] 79% | growth inhibition [4] 100%

O=C(/C=C/c1ccc(Cl)c(Cl)c1)NCCCCCN1CC[C@H](NC(=O)c2sc3ccccc3c2Cl)C1
inactive: growth inhibition [1] 3% | inhibition [2] 26% | inhibition [3] -2% | outcome [5] | outcome [6] | outcome [7] | outcome [8]
active: growth inhibition [4] 97%

COc1ccc(-c2ccc(CNCc3ccc(F)cc3)cc2)cc1S(=O)(=O)NCCN1CCCC1
active: growth inhibition [4] 98%
inactive: growth inhibition [1] 33% | inhibition [2] 24% | inhibition [3] 3% | outcome [5] | outcome [6] | outcome [7] | outcome [8]

Cc1cccc2[nH]c(-c3ccc(-c4cccc(CNCCCNS(C)(=O)=O)c4)s3)nc12
active: growth inhibition [4] 99%
inactive: growth inhibition [1] 19% | inhibition [2] 20% | inhibition [3] 2% | outcome [5] | outcome [6] | outcome [7] | outcome [8]

OC1CCC(Nc2ccc3ncc(-c4ccc5ccccc5c4)n3n2)CC1 (stereo not drawn)
inactive: inhibition [3] 3% | outcome [5] | outcome [6] | outcome [7] | outcome [8]
active: growth inhibition [1] 94% | inhibition [2] 52% | growth inhibition [4] 95%
